Data taken from PubChem BioAssay (NCATS).
Records with an inconclusive call do not appear. Active and inactive are the calls of the source. Unless noted, calls follow the shape of the dose curve; as a rule, active = well fitted curve in the direction sought with a large enough effect; inconclusive = small, poorly fitted or top-dose-only effect, or another doubt; inactive = no such curve, though single readings can be large; an effect the other way counts as inactive or inconclusive.

Legend:
[1] = AP1 Signaling Pathway (AID 357; active = well fitted curve in either direction with a large enough effect, not every such curve was filed as active;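 also: ME-180 reporter cells stimulated with EGF at its EC50 level; % is scaled to controls: 0 for no effect and ±100 for the full control effect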); conditions: ME-180 AP-1-bla reporter, EGF-induced, beta-lactamase ratio, 5 h; at 17.2 µM (top of the series) unless noted
Method in brief: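 A ratiometric CCF4 readout (405 nm excitation; 460 and 530 nm emission) quantified AP-1-driven beta-lactamase in ME-180 cells after 5 h with compound and EC50 EGF; AC50 values were derived for activators and inhibitors.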

[2] = target: Cytochrome P450 1A2 (Homo sapiens) (UniProt P05177); assay: p450-cyp1a2 (AID 410; calls by dose curve; also: potency is read from the fitted curve at half-maximal effect;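 as to activity change, negative = inhibition: -100% = full effect of reference inhibitor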)
Chain of Cytochrome P450 1A2 (Homo sapiens) (P05177 whole entry, looked up): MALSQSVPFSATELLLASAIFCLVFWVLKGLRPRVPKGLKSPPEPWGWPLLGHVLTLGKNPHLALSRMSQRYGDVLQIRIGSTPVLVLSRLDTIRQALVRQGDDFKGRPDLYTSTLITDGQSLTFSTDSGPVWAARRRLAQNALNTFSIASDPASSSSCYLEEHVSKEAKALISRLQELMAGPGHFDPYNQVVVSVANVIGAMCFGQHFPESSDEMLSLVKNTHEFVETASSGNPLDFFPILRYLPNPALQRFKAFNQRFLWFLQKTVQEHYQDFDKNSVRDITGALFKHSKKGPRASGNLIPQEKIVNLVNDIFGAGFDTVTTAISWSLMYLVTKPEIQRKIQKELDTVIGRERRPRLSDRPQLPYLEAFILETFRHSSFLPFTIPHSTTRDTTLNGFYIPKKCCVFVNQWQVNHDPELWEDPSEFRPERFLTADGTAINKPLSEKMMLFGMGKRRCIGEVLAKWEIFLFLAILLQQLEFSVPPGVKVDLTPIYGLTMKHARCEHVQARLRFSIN
Method in brief: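 Human CYP1A2 (20nM) demethylated Luciferin-ME at its Km (100uM) in 100mM KPO4. After 10 min compound preincubation, NADPH regeneration ran the reaction 60 min at room temperature. Luciferin was read by luminescence, normalized to 57 uM furafylline.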

[3] = Stat Signaling Pathway (AID 446; active = well fitted curve in either direction with a large enough effect, not every such curve was filed as active;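 also: ME-180 cervical cancer cells given 40 pM IL-6 alongside compound; SIE-controlled beta-lactamase reporter measured as 460/530 nm FRET emission ratio; % is scaled to controls: 0 for no effect and ±100 for the full control effect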)
Method in brief: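 ME-180 cells carrying a SIE-driven beta-lactamase reporter are stimulated with 40 pM IL-6 for 5 h at 37C in the presence of compound. The 460/530 nm FRET substrate ratio is read after 2.5 h at RT. Data are normalised to 300 pM IL-6 and to 125 nM JAK inhibitor controls.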

[4] = target: Glucocorticoid receptor (Homo sapiens) (UniProt P04150); assay: GR-GFP Redistribution (AID 450;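 active = compounds whose dose series gives a full or clear partial fitted curve of increased nuclear translocation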; also: potency is read from the fitted curve at half-maximal effect); conditions: U2OS GR-GFP nuclear translocation, laser cytometry, 2 h
Chain of Glucocorticoid receptor (Homo sapiens) (P04150 whole entry, looked up, the tested form may be a part): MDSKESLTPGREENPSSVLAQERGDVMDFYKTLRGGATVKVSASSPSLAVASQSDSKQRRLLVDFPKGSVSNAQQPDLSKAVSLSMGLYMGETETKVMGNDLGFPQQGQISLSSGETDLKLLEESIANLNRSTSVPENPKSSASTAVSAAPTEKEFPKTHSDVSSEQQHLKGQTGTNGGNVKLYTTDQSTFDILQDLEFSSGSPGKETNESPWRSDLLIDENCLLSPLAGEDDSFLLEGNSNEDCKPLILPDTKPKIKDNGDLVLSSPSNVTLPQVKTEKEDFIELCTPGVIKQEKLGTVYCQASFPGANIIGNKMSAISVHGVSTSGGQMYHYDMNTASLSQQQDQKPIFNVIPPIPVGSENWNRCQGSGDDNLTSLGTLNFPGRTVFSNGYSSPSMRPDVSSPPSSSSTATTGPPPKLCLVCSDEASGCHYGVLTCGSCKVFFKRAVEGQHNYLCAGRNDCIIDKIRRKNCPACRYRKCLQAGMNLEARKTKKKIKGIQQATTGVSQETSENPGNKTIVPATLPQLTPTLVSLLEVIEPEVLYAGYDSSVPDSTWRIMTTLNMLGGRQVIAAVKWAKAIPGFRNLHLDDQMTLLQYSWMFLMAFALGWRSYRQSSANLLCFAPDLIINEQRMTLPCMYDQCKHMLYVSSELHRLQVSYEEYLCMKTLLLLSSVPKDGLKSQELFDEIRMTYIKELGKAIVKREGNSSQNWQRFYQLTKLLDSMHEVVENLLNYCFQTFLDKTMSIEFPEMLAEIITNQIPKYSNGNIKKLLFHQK

[5] = target: Glucocorticoid receptor (Homo sapiens) (UniProt P04150); assay: GR-EFC Redistribution (AID 451; calls by dose curve; also: potency is read from the fitted curve at half-maximal effect); conditions: CHO-K1 GR-EFC translocation, beta-gal luminescence, 2 h
Method in brief: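 CHO-K1 cells stably expressing nuclear-localized β-gal enzyme acceptor and GR fused C-terminally to the enzyme donor fragment; ligand-driven nuclear translocation restores β-gal by complementation. Compounds titrated up to 46 uM final, 2 h at 37 °C; luminescence read.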

[6] = target: Mitogen-activated protein kinase 10 (Mus musculus) (UniProt Q61831); assay: JNK3 AlphaScreen Assay (AID 530; active = well fitted curve in either direction with a large enough effect, not every such curve was filed as active;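 also: kinase came from lysate of stimulated human HepG2 cells; signal reports phosphorylation of biotinylated GST-cJun 1-79 at Ser73 with 10 µM ATP; % is scaled to controls: 0 for no effect and ±100 for the full control effect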)
Method in brief: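 JNK3 came from HepG2 lysates pre-activated with IL-1beta and TNF-alpha and phosphorylated biotinylated GST-cJun (1-79) at 10 uM ATP, pH 7.6, room temperature. Compounds were titrated. AlphaScreen signal used anti-phospho-cJun (Ser73) antibody.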

[7] = target: 3',5'-cyclic-AMP phosphodiesterase 4B (Homo sapiens) (UniProt Q07343); assay: qHTS Assay for Inhibitors of PDE-IV (AID 607; active = well fitted activation curve with a large enough effect in the main read-out, with a control signal flat, not every such curve was filed as active; also: % of control where 0% means no effect)
Chain of 3',5'-cyclic-AMP phosphodiesterase 4B (Homo sapiens) (Q07343 whole entry, looked up): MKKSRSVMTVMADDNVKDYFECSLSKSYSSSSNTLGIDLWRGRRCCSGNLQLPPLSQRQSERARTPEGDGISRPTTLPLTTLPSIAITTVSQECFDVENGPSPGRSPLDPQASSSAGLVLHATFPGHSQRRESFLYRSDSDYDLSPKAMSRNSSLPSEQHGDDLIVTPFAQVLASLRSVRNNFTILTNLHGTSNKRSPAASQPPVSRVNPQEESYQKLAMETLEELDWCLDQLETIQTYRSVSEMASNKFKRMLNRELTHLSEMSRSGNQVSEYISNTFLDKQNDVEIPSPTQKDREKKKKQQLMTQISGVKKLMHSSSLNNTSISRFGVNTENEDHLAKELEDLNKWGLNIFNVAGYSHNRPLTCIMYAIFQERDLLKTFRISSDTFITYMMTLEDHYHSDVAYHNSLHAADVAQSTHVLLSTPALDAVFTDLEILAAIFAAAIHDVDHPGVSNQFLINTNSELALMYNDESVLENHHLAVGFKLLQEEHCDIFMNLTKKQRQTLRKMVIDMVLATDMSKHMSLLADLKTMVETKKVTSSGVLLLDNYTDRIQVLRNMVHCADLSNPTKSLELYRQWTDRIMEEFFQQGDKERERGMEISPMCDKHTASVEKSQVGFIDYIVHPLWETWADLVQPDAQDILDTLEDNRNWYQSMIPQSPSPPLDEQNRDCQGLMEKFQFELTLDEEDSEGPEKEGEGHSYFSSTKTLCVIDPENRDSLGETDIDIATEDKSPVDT
Method in brief: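 HEK293 ACTOne cells with CNG channel (1000/well), endogenous PDE4; membrane potential dye, compounds up to 22.9 uM final. Fluorescence Ex 535/Em 590; RO 20-1724 (100 uM final) as reference.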

[8] = target: Guanine nucleotide-binding protein G(i) subunit alpha-1 (Homo sapiens) (UniProt P63096); assay: qHTS Assay for Inhibitors of RGS12 GoLoco Motif Activity (Green Fluorophore) (AID 879);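 also: 0% = labeled peptide with Gαi1 and full inhibition = labeled peptide alone without protein; negative values mean loss of peptide binding seen as reduced polarization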
Chain of Guanine nucleotide-binding protein G(i) subunit alpha-1 (Homo sapiens) (P63096 whole entry, looked up): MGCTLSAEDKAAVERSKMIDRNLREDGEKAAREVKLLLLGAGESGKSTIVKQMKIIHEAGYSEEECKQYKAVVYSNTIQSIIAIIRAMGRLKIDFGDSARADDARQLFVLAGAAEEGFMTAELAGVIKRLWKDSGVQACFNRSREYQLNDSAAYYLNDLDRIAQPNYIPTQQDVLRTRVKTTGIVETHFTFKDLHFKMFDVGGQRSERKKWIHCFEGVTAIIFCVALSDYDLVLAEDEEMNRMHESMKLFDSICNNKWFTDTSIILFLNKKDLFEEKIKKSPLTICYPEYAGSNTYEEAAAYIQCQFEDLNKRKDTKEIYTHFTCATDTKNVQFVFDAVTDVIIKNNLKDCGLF
Method in brief: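 Fluorescence polarization assay: 50 nM Gαi1 with 10 nM FITC-labeled RGS12 GoLoco peptide in 10 mM Tris pH 7.5, 150 mM NaCl, 0.1 mM GDP, 0.05% NP40, 10 min at room temperature with compound.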

[9] = qHTS Assay for Identification of Small Molecule Antagonists for NFkB Signaling Pathway (AID 895; active = well fitted inhibition curve with a large enough effect in the signal ratio, with a control signal flat, not every such curve was filed as active; the % refers to the signal ratio; also: potency is read from the fitted curve at half-maximal effect)
Method in brief: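 NFkB-bla ME-180 cervical carcinoma cells with beta-lactamase reporter under NFkB response element; compounds added, then TNF alpha at 10 pM final (EC50), 5 h at 37 C. LiveBLAzer substrate 2 h, room temperature; emission 460/530 nm at 405 nm excitation.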

[10] = target: Pyruvate kinase (Leishmania mexicana) (UniProt Q27686); assay: qHTS Validation Assay for Inhibitors of Leishmania Mexicana Pyruvate Kinase (AID 945);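 also: 0% = DMSO only neutral control wells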
Chain of Pyruvate kinase (Leishmania mexicana) (Q27686 2-499 E452W): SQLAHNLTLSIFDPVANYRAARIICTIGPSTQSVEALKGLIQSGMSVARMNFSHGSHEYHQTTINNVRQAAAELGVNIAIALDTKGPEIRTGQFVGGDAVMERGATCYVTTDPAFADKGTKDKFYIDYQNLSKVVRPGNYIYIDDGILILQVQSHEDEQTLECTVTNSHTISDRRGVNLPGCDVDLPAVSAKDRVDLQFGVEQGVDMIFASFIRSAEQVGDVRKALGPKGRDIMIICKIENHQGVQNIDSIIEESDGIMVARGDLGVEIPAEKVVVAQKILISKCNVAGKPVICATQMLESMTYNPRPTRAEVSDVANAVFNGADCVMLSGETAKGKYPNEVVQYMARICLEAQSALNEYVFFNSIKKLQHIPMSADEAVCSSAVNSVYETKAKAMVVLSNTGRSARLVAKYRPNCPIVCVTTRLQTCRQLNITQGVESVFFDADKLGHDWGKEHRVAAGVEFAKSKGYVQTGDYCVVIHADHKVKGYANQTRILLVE
Method in brief: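 LmPYK E451W 0.2 nM; 0.5 mM PEP, 0.1 mM ADP, 7 mM MgCl2, 50 mM KCl, imidazole pH 7.2, 0.01% Tween 20, 0.05% BSA; 1 h RT; PKLight luminescence; DMSO-normalized.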

[11] = target: Pyruvate kinase PKM (Homo sapiens) (UniProt P14618); assay: qHTS Assay for Activators of Human Muscle Pyruvate Kinase (AID 954; active = well fitted curve in the direction sought with a large enough effect, not every such curve was filed as active;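 also: 0% = uninhibited enzyme and -100% = no enzyme or full thiadiazolimine inhibition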)
Chain of Pyruvate kinase PKM (Homo sapiens) (P14618 whole entry, looked up): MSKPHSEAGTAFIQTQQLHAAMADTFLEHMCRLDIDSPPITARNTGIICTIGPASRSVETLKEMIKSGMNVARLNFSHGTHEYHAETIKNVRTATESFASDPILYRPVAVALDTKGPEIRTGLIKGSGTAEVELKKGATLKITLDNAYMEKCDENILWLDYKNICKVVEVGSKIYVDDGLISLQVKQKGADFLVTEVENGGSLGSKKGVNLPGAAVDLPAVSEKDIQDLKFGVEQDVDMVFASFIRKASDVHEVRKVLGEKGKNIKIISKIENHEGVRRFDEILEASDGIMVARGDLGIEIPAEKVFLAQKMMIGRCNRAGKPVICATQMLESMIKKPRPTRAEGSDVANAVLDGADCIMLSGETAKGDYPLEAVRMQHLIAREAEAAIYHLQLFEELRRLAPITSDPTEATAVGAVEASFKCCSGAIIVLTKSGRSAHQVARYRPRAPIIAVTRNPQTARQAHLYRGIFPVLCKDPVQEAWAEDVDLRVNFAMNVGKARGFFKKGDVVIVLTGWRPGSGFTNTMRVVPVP
Method in brief: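 Purified human PKM2 (0.1 nM) with 0.5 mM PEP (Km) and 0.1 mM ADP in 50 mM imidazole pH 7.2, KCl, MgCl2, 1 h at room temperature; ATP formed read by coupled luciferase luminescence. Normalized to no-enzyme/110 uM thiadiazolimine inhibition; 0.3 nM enzyme column for activation.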

[12] = target: Alpha-galactosidase (Coffea arabica) (UniProt Q42656); assay: Counterscreen for Glucocerebrosidase Inhibitors: qHTS Assay for Coffee Bean alpha-Galactosidase at pH 4.5 (AID 957);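 also: plate controls were enzyme alone for no effect and no enzyme for full effect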
Chain of Alpha-galactosidase (Coffea arabica) (Q42656 whole entry, looked up): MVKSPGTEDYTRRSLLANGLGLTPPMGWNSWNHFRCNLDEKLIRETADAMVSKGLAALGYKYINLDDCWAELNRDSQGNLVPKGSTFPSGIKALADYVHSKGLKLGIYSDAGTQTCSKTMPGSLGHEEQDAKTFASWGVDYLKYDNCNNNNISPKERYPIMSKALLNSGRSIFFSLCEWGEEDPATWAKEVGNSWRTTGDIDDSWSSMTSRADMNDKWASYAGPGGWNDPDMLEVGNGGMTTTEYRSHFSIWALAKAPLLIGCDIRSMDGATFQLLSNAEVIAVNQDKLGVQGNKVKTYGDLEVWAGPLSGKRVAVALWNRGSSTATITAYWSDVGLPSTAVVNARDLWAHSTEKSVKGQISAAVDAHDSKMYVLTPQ
Method in brief: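 Green coffee bean enzyme (2 nM final) was incubated with compounds (0.7 nM to 77 uM) and 4-methylumbelliferyl alpha-D-galactopyranoside (80 uM final) in 50 mM citric acid, 0.005% Tween-20, pH 4.5, 20 min at room temperature; AC50 from Hill fits.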

[13] = target: Alpha-galactosidase A (Homo sapiens) (UniProt P06280); assay: Counterscreen for Glucocerebrosidase Inhibitors: qHTS Assay for Human alpha-Galactosidase at pH 4.5 (AID 992); also: 0% is about no effect
Chain of Alpha-galactosidase A (Homo sapiens) (P06280 whole entry, looked up): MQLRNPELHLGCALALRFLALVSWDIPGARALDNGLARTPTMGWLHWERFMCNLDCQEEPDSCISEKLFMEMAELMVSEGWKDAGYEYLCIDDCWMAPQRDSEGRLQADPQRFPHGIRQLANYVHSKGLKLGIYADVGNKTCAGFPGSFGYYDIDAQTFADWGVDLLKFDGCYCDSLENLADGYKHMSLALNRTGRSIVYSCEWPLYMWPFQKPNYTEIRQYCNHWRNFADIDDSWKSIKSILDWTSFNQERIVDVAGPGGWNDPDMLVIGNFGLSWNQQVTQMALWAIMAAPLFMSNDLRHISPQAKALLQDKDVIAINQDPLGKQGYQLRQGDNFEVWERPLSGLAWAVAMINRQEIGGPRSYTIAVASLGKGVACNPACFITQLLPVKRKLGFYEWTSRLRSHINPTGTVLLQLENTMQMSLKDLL
Method in brief: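 Human enzyme (2 nM) with 80 uM 4-methylumbelliferyl alpha-D-galactopyranoside in 50 mM citric acid, 0.005% Tween-20, pH 4.5, 20 min at room temperature. Compounds 0.7 nM–77 uM; fluorescence Ex 365/Em 440 after pH 10 stop; AC50 from Hill fits.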

[14] = target: alpha-glucosidase (Oryza sativa, rice) (UniProt Q653V4); assay: Counterscreen for Glucocerebrosidase Inhibitors: qHTS Assay for Rice alpha-Glucosidase at pH 5.0 (AID 997);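 also: 0% = full activity with enzyme and -100% = basal without enzyme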
Method in brief: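 Rice alpha-glucosidase (4 nM final) with 400 uM 4-methylumbelliferyl-alpha-D-glucopyranoside in citrate buffer pH 5.0, 20 min at room temperature, stopped at pH 10; fluorescence 365/440 nm, compounds 0.7 nM–77 uM, AC50 from Hill fits.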

[15] = target: Alpha-galactosidase (Coffea arabica) (UniProt Q42656); assay: Counterscreen for Glucocerebrosidase Inhibitors: qHTS Assay for Coffee Bean alpha-Galactosidase at pH 5.9 (AID 998);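 also: plate controls were uninhibited enzyme for no effect and no-enzyme basal signal for full effect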
Method in brief: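 Green coffee bean enzyme (2 nM final) was incubated with compounds (0.7 nM–77 uM) and 4-methylumbelliferyl alpha-D-galactopyranoside (80 uM) in citrate buffer pH 5.9, 20 min at room temperature. High-pH stop; fluorescence 365/440 nm; AC50 from Hill fits.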

[16] = target: Muscarinic acetylcholine receptor M1 (Rattus norvegicus) (UniProt P08482); assay: qHTS Assay for Antagonists of Acetylcholine Muscarinic M1 Receptor: Measurement of IP-One Response (AID 944); also: potency is read from the fitted curve at half-maximal effect; nearly all actives have a fitted effect of over 75% in size
Chain of Muscarinic acetylcholine receptor M1 (Rattus norvegicus) (P08482 whole entry, looked up): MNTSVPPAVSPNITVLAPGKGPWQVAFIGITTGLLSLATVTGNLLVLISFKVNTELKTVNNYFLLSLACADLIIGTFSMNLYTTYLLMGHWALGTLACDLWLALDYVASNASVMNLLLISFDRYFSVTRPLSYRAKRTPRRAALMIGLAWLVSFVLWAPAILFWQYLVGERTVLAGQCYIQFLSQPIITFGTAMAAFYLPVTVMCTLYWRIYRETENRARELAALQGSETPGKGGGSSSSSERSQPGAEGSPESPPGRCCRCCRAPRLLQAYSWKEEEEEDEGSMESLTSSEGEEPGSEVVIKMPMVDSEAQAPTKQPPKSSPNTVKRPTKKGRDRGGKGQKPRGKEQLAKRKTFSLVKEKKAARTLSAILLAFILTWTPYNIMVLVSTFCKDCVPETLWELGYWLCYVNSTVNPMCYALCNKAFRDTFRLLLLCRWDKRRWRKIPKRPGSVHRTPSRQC
Method in brief: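 CHO cells expressing rat M1 receptor, recovered overnight, were pre-incubated 10 min with compound, then stimulated 30 min with carbachol at EC80 (200 nM) in LiCl-containing buffer, pH 7.4. IP1 accumulation was read by HTRF (620/665 nm).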

[17] = target: Cytochrome P450 2C9 (Homo sapiens) (UniProt P11712); assay: qHTS Assay for Inhibitors and Substrates of Cytochrome P450 2C9 (AID 883); also: % is scaled to controls: 0 for no effect and ±100 for the full control effect; nearly all actives have a fitted effect of over 60% in size
Method in brief: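 Human CYP2C9 (10nM) hydroxylated Luciferin-H (100uM, at its KM) to luciferin in 25mM KPO4. Compound was preincubated 10 min at 37C, then NADPH regeneration started a 60 min reaction at 37C. Luminescence was read after detection reagent, normalized to 57uM sulphaphenazole.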

[18] = target: Cytochrome P450 2D6 (Homo sapiens) (UniProt P10635); assay: qHTS Assay for Inhibitors and Substrates of Cytochrome P450 2D6 (AID 891);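 also: luciferin methyl ether substrate demethylated by CYP2D6 with NADPH regeneration; % is scaled to controls: 0 for no effect and ±100 for the full control effect; nearly all actives have a fitted effect of over 60% in size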
Method in brief: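 Human CYP2D6 (5 nM) with 30 uM Luciferin-ME EGE (at Km) in 100 mM KPO4, compound preincubated 10 min, then NADPH regeneration system for 60 min at room temperature. Luciferin read by luminescence; normalized to 1.43 uM quinidine.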

[19] = target: Cytochrome P450 2C19 (Homo sapiens) (UniProt P33261); assay: qHTS Assay for Inhibitors and Substrates of Cytochrome P450 2C19 (AID 899); also: % is scaled to controls: 0 for no effect and ±100 for the full control effect; nearly all actives have a fitted effect of over 60% in size
Method in brief: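 Human CYP2C19 (5nM) with Luciferin-H EGE at 10uM (its KM) in 50mM KPO4 was preincubated with compound for 10 min at 37C. NADPH regeneration started a 60 min 37C reaction. Luciferin was read by luminescence, normalized to 57uM ketoconazole.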

[20] = target: Cytochrome P450 3A4 (Homo sapiens) (UniProt P08684); assay: qHTS Assay for Activators of Cytochrome P450 3A4 (AID 885); also: nearly all actives have a fitted effect of over 65% in size
Method in brief: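 Human CYP3A4 (20 nM) with Luciferin-PPXE at 25 uM (its KM) in 200 mM KPO4; 10 min compound preincubation, then NADPH regeneration and 60 min reaction at RT. Luciferin read by luminescence; normalized to 57 uM ketoconazole full inhibition.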

[21] = target: Muscarinic acetylcholine receptor M1 (Rattus norvegicus) (UniProt P08482); assay: qHTS Assay for Antagonists of Acetylcholine Muscarinic M1 Receptor: Kinetic Measurement of Intracellular Calcium Response (AID 943); also: potency is read from the fitted curve at half-maximal effect; nearly all actives have a fitted effect of over 75% in size
Method in brief: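 CHO cells stably expressing rat M1 were loaded with no-wash Fluo-4 dye for 1 h at 37C, pre-incubated 10 min with compound, then challenged with EC80 carbachol (100 nM final); kinetic calcium read 4 min, peak/basal ratio.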

C[C@H](N[C@@H](C)CCc1ccccc1)[C@H](O)c1ccc(O)cc1
inactive: activity change, negative = inhibition [1] 10.2% [at 38 µM] | outcome [3] | Potency [4] > 46 µM | Potency [5] > 46 µM | outcome [6] | outcome [7] | Potency [8] | Potency [10] | outcome [11] | outcome [12] | outcome [13] | outcome [14] | outcome [15]
active: Potency [2] 7.94 µM | Potency [9] 0.0089 µM [stimulated with 10 pM TNF alpha]

CCCN1CCC[C@H](c2cccc(C#N)c2)C1
active: Potency [16] 11.2 µM
inactive: activity change, negative = inhibition [1] 7.99% [at 38 µM] | Potency [2] | outcome [3] | Potency [4] > 46 µM | Potency [5] > 46 µM | outcome [6] | outcome [7] | Potency [8] | Potency [10] | outcome [11] | outcome [12] | outcome [13] | outcome [14] | outcome [15]

COC[C@@H]1OC(=O)c2coc3c2[C@]1(C)C1=C(C3=O)[C@H]2CCC(=O)[C@]2(C)C[C@@H]1OC(C)=O
inactive: Potency [2] | Potency [4] > 46 µM | Potency [5] > 46 µM | outcome [7] | Potency [17] | Potency [18] | Potency [19]
active: activity change, negative = inhibition [1] -78.2% [at 38 µM]

C=CCN1C[C@@H](C)N([C@H](c2ccc(C(=O)N(CC)CC)cc2)c2cccc(OC)c2)C[C@H]1C
active: Potency [9] 5.01 µM | Potency [21] 14.1 µM
inactive: activity change, negative = inhibition [1] -9.21% [at 38 µM] | Potency [2] | Potency [4] > 46 µM | Potency [5] > 46 µM | outcome [6] | outcome [7] | Potency [8] | Potency [20] | Potency [10] | outcome [11] | outcome [12] | outcome [13] | outcome [14] | outcome [15]

CCCC[N+]1(C)[C@@H]2CC(OC(=O)[C@@H](CO)c3ccccc3)C[C@H]1[C@H]1O[C@H]12 (stereo not given in full)
inactive: activity change, negative = inhibition [1] 5.93% [at 38 µM] | Potency [2] | outcome [3] | Potency [4] > 46 µM | Potency [5] > 46 µM | outcome [6] | outcome [7] | Potency [8] | Potency [10] | outcome [11] | outcome [12] | outcome [13] | outcome [14] | outcome [15]
active: Potency [21] 0.141 µM | Potency [16] 0.562 µM
